High-throughput results from PubChem BioAssay.
CYP2C19 inhib: human CYP2C19 inhibition. CYP2C19 Supersomes, luciferin-H EGE luminescence, 30 min. inhibition, % at 5 µM. 96,000 compounds, 21% hits. AID 778;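 active means CYP2C19 inhibition above a set limit at 5 µM in the primary screen, cut at about 50% in these data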;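 further: plate controls were negative control wells for no effect and 2.5 mM tranylcypromine positive control for full effect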
Target sequence (P33261 whole entry, looked up): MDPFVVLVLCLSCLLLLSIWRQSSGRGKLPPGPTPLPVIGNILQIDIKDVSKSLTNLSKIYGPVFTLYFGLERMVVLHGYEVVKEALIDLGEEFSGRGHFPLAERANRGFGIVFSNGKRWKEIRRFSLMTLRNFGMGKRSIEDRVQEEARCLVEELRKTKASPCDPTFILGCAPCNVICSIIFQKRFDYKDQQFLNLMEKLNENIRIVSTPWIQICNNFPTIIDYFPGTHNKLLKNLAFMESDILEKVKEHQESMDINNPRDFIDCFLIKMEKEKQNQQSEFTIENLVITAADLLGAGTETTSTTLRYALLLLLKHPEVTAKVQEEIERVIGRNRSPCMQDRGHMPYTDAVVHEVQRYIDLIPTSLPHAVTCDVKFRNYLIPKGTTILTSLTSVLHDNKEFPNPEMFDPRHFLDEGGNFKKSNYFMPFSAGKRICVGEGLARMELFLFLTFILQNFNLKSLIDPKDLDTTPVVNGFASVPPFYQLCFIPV
PTK2B oligo ant: Pyk2 (human) oligomerization antagonism; Q293 cells, Pyk2 FERM NanoBiT luminescence; active compounds read low; 99,000 compounds, 0.83% hits; Q14289; AID 1347419; z-score (the deposit names both 25 µM and 10 µM);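 active means Z-score of -3 or lower, scaled per plate to the spread of control and sample wells; inactive means z-score above -3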;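 further: negative z-score means lost luminescence so less FERM oligomerization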
CYP2C19 activ: increases human CYP2C19 enzyme activity; recombinant CYP2C19, luciferin-H EGE luminescence; active compounds read high; 0 = fully inhibited enzyme, 1 = untreated enzyme; activation factor at 5 µM; 96,000 tested, under 10 active;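 active means activation factor of at least 2 at 5 µM in the primary screen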;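 further: 0 = wells with 2.5 mM tranylcypromine and 1 = vehicle-only wells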
CYP2C9 act: activators of human CYP2C9. P11712. recombinant CYP2C9, luciferin-H conversion, luminescence; active compounds read high; factor 1 = untreated enzyme, 0 = blocked. activation factor at 5 µM. 96,000 compounds, 1.4% hits;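 active means activation factor of 2 or more for CYP2C9 at a 5 µM dose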;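 further: 0 = sulfaphenazole-blocked wells and 1 = vehicle-only wells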
CYP2C9 inhib: inhibitors of human CYP2C9; P11712; CYP2C9 Supersomes, luciferin-H conversion, luminescence; inhibition, % at 5 µM; 96,000 compounds, 20% hits; AID 777;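 active means blocking of liver enzyme CYP2C9 beyond about 50% at 5 µM, limit read from the data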
An asterisk follows results filed as active; . = not tested or not shown. In the library only some 28% were active in any assay of this set; here they are far more common.

SMILES	CYP2C19 inhib	PTK2B oligo ant	CYP2C19 activ	CYP2C9 act	CYP2C9 inhib
CCOC(=O)C1CCCN(CC(=O)/C=C2/N(C)c3ccccc3C2(C)C)C1 (stereo not drawn)	63*	-0.07	0.4	0.8	17
Cc1cccc(N(CC(=O)Nc2ccc(F)cc2)S(C)(=O)=O)c1	96*	-0.71	0	0.2	82*
COc1ccccc1-c1nnc(NC(=O)c2ccc(S(=O)(=O)N(C)C)cc2)o1	2	-1.2	1	1.2	-15
C#CCOc1ccc(Cl)cc1/C=N/O	51*	-0.89	0.5	0.6	45
CCOC(=O)c1ccc(NC(=O)CSc2nnc(-c3cccs3)n2C)cc1	5	0.66	1	1	-4
O=C(Nc1cccc(O)c1)c1noc2c1CCCCC2	70*	-0.45	0.3	0.7	33
CC(C)C(C(=O)Nc1ncn[nH]1)N1C(=O)c2ccccc2C1=O (stereo not drawn)	46	-0.06	0.5	0.7	29
O=C1c2[nH]nc(-c3ccccc3O)c2C(c2cccc(Cl)c2)N1Cc1ccco1 (stereo not drawn)	87*	-2.8	0.1	0	95*
Cc1cc(NC(=O)c2c(F)cccc2Cl)n(-c2nc3ccccc3[nH]2)n1	86*	-2.3	0.1	0.1	95*
O=C(OCn1nnc2ccccc2c1=O)C1COc2ccccc2O1 (stereo not drawn)	7	0.38	0.9	1	-2
CCOC(=O)C1=CN(c2cccc(F)c2)C=C(C(=O)OCC)C1c1cc(OC)c(O)c([N+](=O)[O-])c1	-16	-2.2	1.2	0.4	57*
O=C(CSc1nc(-c2ccc(F)cc2)cc(C(F)(F)F)n1)NCc1ccco1	.	0.91	.	.	.
CCOc1ccc(-c2nnc3sc(COc4ccc(C)cc4)nn23)cc1	45	-0.43	0.6	0.8	18
CC(=O)c1ccc(N2C(=O)NC3(CCCCC3)C2=O)cc1	26	-0.28	0.7	1	0
C=CCn1c(-c2cccn(Cc3ccc(Cl)cc3)c2=O)n[nH]c1=S	28	0.97	0.7	0.7	28
O=C(COc1ccc2ccc(=O)oc2c1)Nc1ccc2c(c1)OCCO2	.	-0.03	.	.	.
C=CCn1c(SCc2cc(=O)n3ccsc3n2)nnc1C1CCCCC1	88*	1.2	0.1	1	1
Cn1c(SCCOc2ccccc2Cl)nnc1-c1ccncc1	97*	0.84	0	0.4	62*
CCN(CC(=O)c1c(N)n(C)c(=O)n(C)c1=O)c1cccc2ccccc12	.	0.81	.	.	.
CC(C)Cn1c(N)c(C(=O)COC(=O)c2ccc3c(c2)OCCO3)c(=O)n(C)c1=O	60*	-0.54	0.4	0.3	67*
COc1ccc(Cl)cc1S(=O)(=O)N1CCCC1	43	1.7	0.6	2*	-97
CN(C)S(=O)(=O)c1ccc(-c2cn3ccccc3n2)cc1	12	-0.66	0.9	0.5	54*
c1ccc(-c2nnc3ccc(N4CCCC4)nn23)cc1	10	.	0.9	1	3
CCOc1cc(C2C(C(=O)c3ccc(C)o3)=C(O)C(=O)N2CCc2ccccc2)ccc1O (stereo not drawn)	24	0.83	0.8	0.8	22
COc1ccccc1OCC(=O)N/N=C1/SCC(=O)N1Cc1ccccc1	14	0.32	0.9	1.1	-9
SMILES	CYP2C19 inhib	PTK2B oligo ant	CYP2C19 activ	CYP2C9 act	CYP2C9 inhib
C=C(Cl)COc1cc(C)cc2oc(=O)cc(CC)c12	43	-0.64	0.6	0.5	52*
O=CN1CC(=O)N(c2ccccc2)c2c([nH]c3ccccc23)C1	79*	1.1	0.2	0.7	28
Cc1noc(C)c1C(=O)NCCc1ccccc1	5	0.81	0.9	1.1	-8
CCOC(=O)C(Cc1ccccc1)NS(=O)(=O)c1ccc(NC(C)=O)cc1 (stereo not drawn)	67*	1.4	0.3	1	3
Cc1ccc(OCC(=O)Nc2ccc(F)cc2)cc1	57*	1.1	0.4	0.6	36
COc1ccc(Cl)cc1N(CC(=O)N1CCC(C)CC1)S(C)(=O)=O	13	-0.7	0.9	1	-5
O=C(CN1CCCCC1)Nc1ccc(NC(=O)c2ccc(Cl)cc2)cc1Cl	18	0.65	0.8	0.8	16
CCN(CC)C(=O)CSc1nc2ncc(Br)cc2[nH]1	69*	0.79	0.3	0.6	44
